# In the library only some 19% were active in any assay of this set; here they are far more common.
# HT1080 IDH1KD tx: HT-1080 IDH1 knockdown cell toxicity (counter line) | HT-1080 IDH1 knockdown viability, ATP luminescence, 48 h | Potency, µM (highest dose often 46.1 µM), without a hit: top-dose activity, negative = toxicity, hits mostly cytotoxic | 2% of 360,000 active | AID 686971;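 note: potency is the fitted concentration of half-maximal effect; 0% = DMSO wells and -100% = cell-free medium wells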
#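 Viability of IDH1-knockdown HT-1080 fibrosarcoma cells was assessed by CellTiter-Glo after 48 h at 37 °C with titrated compound; concentration-effect curves were classified by fit quality and response size.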
# TDP1 cell noCPT: qHTS for Inhibitors of human tyrosyl-DNA phosphodiesterase 1 (TDP1): qHTS in cells in absence of CPT. DT40 Tdp1-/- hTDP1 cells, no CPT, ATP luminescence, 48 h. Potency, µM (series often up to 46.2 µM), for inactives: at the top dose activity change, negative = growth inhibition, actives largely listed as inhibitors. 15% of 420,000 active; note: potency is the fitted concentration of half-maximal effect; nearly all actives have a fitted effect of over 55% in size
#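 Growth kinetics read by CellTiter-Glo luminescence after ≥48 hr at 37 °C. Cells: DT40 Tdp1-/- stably carrying human TDP1, 400 per well, compound exposure in the absence of CPT (DMSO vehicle).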
# HT1080-NT tox: kills 2HG-producing HT-1080-NT fibrosarcoma cells | HT-1080-NT fibrosarcoma viability, CellTiter-Glo ATP luminescence, 48 h | Potency, µM (titrated, usually from 46.1 µM), for inactives: top-dose activity, negative = less viability, most hits filed as cytotoxic | 1.6% of 360,000 active | AID 686970;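 note: NT is the 2HG producing partner of a matched IDH1 knockdown line; potency is the fitted concentration of half-maximal effect; 0% = DMSO-treated cells and -100% = media-only wells without cells; nearly all actives have a fitted effect of over 55% in size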
#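 750 cells/well, RPMI + 5% FBS; 2 h settle, compound pin-transfer, 48 h at 37 degrees C. CellTiter-Glo 10 min RT, luminescence. Normalized to DMSO and media-only wells.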
# IL1B secr inh: inflammasome signaling inhibition, IL-1 beta readout | THP-1 LPS/ATP IL-1B secretion, AlphaLISA, 16 h; hits give low values | activity change, % at 57.5 µM | 4.7% of 360,000 active | AID 743279; in the data active = activity change below about -50%; inconclusive = mostly about -30% to -49%
#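 THP-1 cells pretreated 1 hr with compounds (up to 57.5 uM final), then stimulated with LPS (250 ng/mL final) plus ATP (1.25 mM final); secreted IL-1B measured by AlphaLISA after 16 hr, decreased signal indicating inhibition.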
# TDP1 cell CPT: growth inhibition of DT40 Tdp1-/-;hTDP1 cells with camptothecin (screen for TDP1 inhibitors) | Potency, µM (top dose mostly 46.2 µM), without a hit: at the highest dose activity change, negative = growth inhibition, usual class: inhibitors | 12% of 420,000 active | chicken DT40 Tdp1-/-;hTDP1 cells + 20 nM CPT, ATP luminescence, 48 h; note: potency is the fitted concentration of half-maximal effect; nearly all actives have a fitted effect of over 55% in size
#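 Chicken DT40 Tdp1-/- cells stably complemented with human TDP1 were seeded at 400 cells/well in medium containing 20 nM camptothecin, exposed to pin-transferred compounds, and grown at 37 °C for at least 48 hr. Viability was read as ATP luminescence.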
# Active calls of the source: *; ? = inconclusive; · = no result given; ! = not confirmed by another sample; [ ] = dose if it differs, or a comment. Unless noted, calls come from the whole dose curve; as a rule, active = well fitted curve in the direction sought with a large enough effect; inconclusive = small, poorly fitted or top-dose-only effect, or another doubt; inactive = no such curve, though single readings can be large; an effect the other way counts as inactive or inconclusive. Unless noted, % is set by controls: 0 for no effect and ±100 for the full control effect.
SMILES,HT1080 IDH1KD tx,TDP1 cell noCPT,HT1080-NT tox,IL1B secr inh,TDP1 cell CPT
CCCC(=O)NC(c1ccc(OC)c(OC)c1)c1c(O)ccc2ccccc12 (stereo not given),-13%,-2%,10%,-12,-13%
C#CCOc1ccccc1CNC1CCN(Cc2ccccc2)CC1,0%,21µM*,-6%,-3,?
CC1(C)CC(=O)c2c(O)cc(OCC(=O)N3CCN(c4ccc(F)cc4)CC3)cc2O1,-5%,?,0%,-55*,?
Cc1ccc(NC(=O)c2cc(-c3ccccc3)nn2-c2ccccc2)c(Br)c1,14%,?,22%,-3,15µM*
COc1ccc(Br)cc1CNc1ccccc1,0%,?,-3%,?,?
CCC(=O)N(Cc1cc2c(C)ccc(C)c2[nH]c1=O)C1CCCCC1,-11%,16µM*,-11%,-12,?
Cn1cccc1C(NC(=O)c1ccccc1)C(Cl)(Cl)Cl (stereo not given),0%,?,0%,1,?
OC(COc1ccc(-c2ccccc2)cc1)CN1CCCCC1 (stereo not given),-15%,26µM*,-9%,-19,?
CCN(Cc1ccccc1)C(=O)C1CCN(Cc2ccc(SC)cc2)CC1,-11%,?,0%,-28,?
Cc1cccc(C)c1NC(=O)CSc1nnc(CCCCCNC(=O)OC(C)(C)C)o1,-2%,13µM*,-1%,4,15µM*
COc1cccc(NC(=O)COC(=O)C2CC3CCCC(C2)C3=O)c1 (stereo not given),-2%,-22%,-3%,-9,-12%
COc1ccc2c(c1)c1c(c(=O)n(-c3ccccc3C)c(=O)n1CC(=O)NCc1ccc(C)cc1)n2C,·,13µM*,·,·,21µM*
CCc1ccc(/C=C(\Cl)c2nc3cc(Cl)ccc3c(=O)[nH]2)cc1,23%,?,17%,-1,?
CCCn1nc(C(=O)Nc2nc3ccccc3[nH]2)c2ccccc2c1=O,-2%,16µM*,-4%,?,?
O=C1/C(=C/c2ccccc2)Nc2ccccc21,-22%,-18%,-21%,?,-24%
Cc1ccc2nc(/C=C/c3ccc(N(C)C)cc3)ccc2c1,·,13µM*,·,·,13µM*
COC(=O)c1ccc(COc2cc([N+](=O)[O-])cc3cccnc23)o1,-14%,-23%,-13%,0,-6%
O=c1c2c(O)cc(O)cc2oc2ccc(O)c(O[C@@H]3O[C@H](CO)[C@@H](O)[C@H](O)[C@H]3O[C@H]3O[C@H](CO)[C@@H](O)[C@H](O)[C@H]3O)c12,-3%,-2%,1%,-6,0%
CC(=O)N1CCC[C@H]1C(=O)NCC1Cc2cc(C)cc(-c3ccc(Cl)cc3)c2O1 (stereo not given in full),·,-22%,·,·,-12%[9.04 µM]
Cc1nn(C)c(C(=O)Sc2ccccc2)c1[N+](=O)[O-],?,23µM*,-22%,-13,?
Brc1ccc(OCCOCCOc2cccc3cccnc23)cc1,-8%,23µM*,0%,?,?
CN(CC1COc2ccccc2O1)C(=O)c1ccc(Cl)c(S(=O)(=O)N2CCCCCC2)c1 (stereo not given),-4%,?,1%[9.24 µM],5,16µM*
CC(C)C(=O)Nc1ccc2nc(SCCOc3ccccc3)sc2c1,·,-28%,·,·,-25%
CCCCSc1nnc2n(-c3cccc(C)c3)c(=O)c3c4c(sc3n12)CCCC4,·,16µM*,·,·,?
CC(C)C(=O)Nc1cc(S(=O)(=O)N2CCOCC2)ccc1N1CCCCC1,3%,?,0%,10,1%
SMILES,HT1080 IDH1KD tx,TDP1 cell noCPT,HT1080-NT tox,IL1B secr inh,TDP1 cell CPT
CCCC(=O)N=c1sc2c(OC)ccc(OC)c2n1C,19%,-11%,29%,13,-25%
COc1cc2c(cc1NC(=S)NC(=O)/C=C/c1ccc(OC)c(OC)c1)oc1ccccc12,-12%,5%,8%,23,6%
Cc1ccc2c(C)ccnc2c1,·,7.1µM*,·,·,10µM*
CN(C)c1cccc(C(=O)NCCCSc2ccccc2)c1,-1%,-4%,-1%,-16,?
CCOC(=O)CNC(=O)C(CC(C)C)NC(=O)C1CCCCC1 (stereo not given),3%,-5%,7%,12,-14%
O=C(NCc1ccc(F)cc1)c1ccc(NC(=O)N2CC3CCCN3c3ccccc32)cc1 (stereo not given),·,12µM*,·,·,16µM*
Cc1ccc(-c2nn(-c3ccccc3)cc2C(=O)Nc2cccc(S(=O)(=O)NC3=NCCC3)c2)cc1,0%,0.21µM*,0%,0,3%
CCOC(=O)C1CCCN(C(=O)CN2C(=O)/C(=C/c3ccc(OC)cc3)Oc3ccccc32)C1 (stereo not given),-5%,13µM*,-12%,-20,?
O=C(NC(O)C(=O)c1cccs1)c1cccnc1 (stereo not given),6%,?,10%,23,?
COc1ccc(CNc2ccnc(-c3ccccc3OC)n2)c(OC)c1,·,23µM*,·,·,13µM*
COCc1cc(/C=N\NC(=O)Cc2ccc(OC)cc2)ccc1OC,2%,-10%,-2%,-6,-10%
Cc1cc(/C=N/n2c(COc3ccccc3C)nc3ccccc3c2=O)c(O)c([N+](=O)[O-])c1,?,13µM*,?,326,18µM*

# Source: PubChem
